The results in this text go back to PubChem BioAssay AID686979 (National Center for Advancing Translational Sciences (NCATS), 2013).

Screen size: about 420,000 compounds; about 50,000 (12%) were called active. A call without a number means that no potency is given here. Another 26% or so got no clear call; they are omitted. Calls come from the whole dose curve; as a rule, active = well fitted inhibition curve with a large enough effect; inconclusive = small, poorly fitted or top-dose-only effect; inactive = flat fitted curve, though single readings scatter. Only a selection was taken, and actives are over-represented in it overall.
Potency is the fitted concentration of half-maximal effect.

A short description of the test: qHTS for Inhibitors of human tyrosyl-DNA phosphodiesterase 1 (TDP1): qHTS in cells in presence of CPT. Note: nearly all actives have a fitted effect of over 55% in size. To be noted: chicken DT40 Tdp1-/-;hTDP1 cells + 20 nM CPT, ATP luminescence, 48 h; series mostly up to 46.2 µM. In outline:
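Chicken DT40 Tdp1-/- cells complemented with human TDP1, 400 cells/well, exposed to compounds plus 20 nM camptothecin for at least 48 h at 37 C; viability read as ATP content by CellTiter-Glo luminescence.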
For orientation: Quantitative high-throughput screening tests each substance at several concentrations.
Turning to `O=C(NCc1nnc(SCC(=O)N2CCCc3ccccc32)o1)c1ccccc1F`, the Potency entry was “inactive”.

For the compound `CCCCNC(=O)CSc1nnc(-c2ccco2)n1C`, the Potency entry is “inactive”. In the case of `O=C(CO/N=C/c1ccc(OC(F)F)cc1)NCc1ccc(F)cc1` it was “inactive”; in that of `CC(C)c1cc(C(=O)N/N=C/c2ccoc2)c(O)c(C(C)C)c1`, “inactive”.

Consider `CCn1cc(CN2CCC(C(=O)Nc3cccc(-c4cccc(Cl)c4)c3)CC2)c(C)n1`, for which the Potency was 13 µM (active). The entry for `Cc1nn(C)c(Cl)c1CN1CCC(Oc2ccc(C(=O)N3CCCC3)cc2)CC1` is “inactive”. The entry for `N#C/C(=C\c1ccccc1C(F)(F)F)C(=O)Nc1ccccc1F` is “inactive”. For the compound `CCOc1cc(/C=C2/C(=N)N3OC(C)=CC3=NC2=O)ccc1OC`, the Potency entry was “inactive”.

Consider `O=C(c1ccc(Cl)cc1)n1nc(-c2cccnc2)nc1NCc1ccc(F)cc1`, for which the Potency result was “inactive”. With `COc1ccc(C(=O)Nc2ccnn2C2CCN(Cc3ccncc3)CC2)cc1`, the Potency entry was “inactive”. In the case of `CC(OC(=O)CNC(=O)c1cccc(F)c1)C(=O)NC1CCCCC1C` (stereo not drawn) it was “inactive”; in that of `COC(=O)c1c(C)[nH]c(C(=O)NCCc2ccc(S(N)(=O)=O)cc2)c1C`, “inactive”. The entry for `CN(C(=O)c1c(Cl)cnn1C)C12CC3CC(CC(C3)C1)C2` is “inactive”. In the case of `Cc1cccc(C)c1NC(=O)CSc1nc2c([nH]1)c(=O)n(C)c(=O)n2C` it was “inactive”; in that of `CCOC(=O)c1nc(C)n(-c2ccc(Cl)cc2Cl)n1`, “inactive”; in that of `CCOc1cc(CNCc2ccccn2)ccc1OCC(=O)NC(C)(C)C`, “inactive”. In the case of `Cc1cn(C2OC[C@@H](O)[C@@H]2CO)c(=O)[nH]c1=O` (stereo partly drawn), the Potency result was “inactive”. The entry for `Cc1cc(F)ccc1NC1(c2ccccc2)C(=O)c2ccccc2C1=O` is “inactive”; for `CCc1cccc(NC(=O)c2cnc(N3CCOCC3)c3ccccc23)c1` it is 20.6 µM (active). The entry for `CSc1ccc(/C=C2\NC(=O)NC2=O)cc1` is “inactive”; for `COc1ccc(N2CCN(S(=O)(=O)c3ccc4c(c3)N(C(C)=O)CCO4)CC2)cc1` it is “inactive”.

On to `Cc1ccnc(NC(=O)CCNS(=O)(=O)c2ccc(C)c(C)c2)c1`, for which the Potency entry is “inactive”. In the case of `CN(c1ccccc1)S(=O)(=O)c1ccc(Cl)c(C(=O)NCCc2c[nH]c3ccccc23)c1` it was 14.6 µM (active); in that of `COc1ccc(Cl)cc1NC(=O)CCn1c(=O)c2cccn2c2ccccc21`, 20.6 µM (active). In the case of `CCOc1cc2ccccc2cc1C(=O)Nc1ccccn1` it was “inactive”. The entry for `Cc1ccc(NC(=O)c2oc3ccccc3c2C)c([N+](=O)[O-])c1` is “inactive”. `Cc1ccc(-c2cc(C(=O)NN)n[nH]2)o1`: the Potency entry was “inactive”.

Regarding `COc1cc(CCN=Cc2ccccc2O)c([N+](=O)[O-])cc1OC`, the Potency result was “inactive”. `CCCC(O)(CCC)C(=O)NN(C(=O)CCl)c1cccc(C)c1`: the Potency was 4.61 µM (active). In the case of `CN1CCN(c2ccc(NC(=O)c3cc(Cl)c4c(c3)OCCO4)cc2)CC1` it was “inactive”. In the case of `CCCc1c(C(=O)O)cnn1-c1ccc(Cl)cc1` it was “inactive”; in that of `C=CCC1(C(=O)N(C)Cc2ccccc2)CCN(C(=O)OC(C)(C)C)CC1`, 14.6 µM (active). The entry for `Cc1cccc(C(=O)OCC(=O)NCC(C)C)c1O` is “inactive”.

On to `Cc1c(CCOC(=O)CC23CC4CC(CC(C)(C4)C2)C3)sc[n+]1Cc1ccc([N+](=O)[O-])cc1`, for which the Potency is 18.4 µM (active). The entry for `Cc1csc2nc(COC(=O)c3cccc(N(C)C)c3)cc(=O)n12` is “inactive”; for `O=C(COC(=O)c1ccc(N2CCCC2=O)cc1)c1ccc(OC(F)F)cc1` it is “inactive”. The entry for `CNC(=O)C[C@H]1C(=O)N(Cc2ccccc2)C[C@@H]1CSC` is “inactive”; for `O=C(CN1C(=O)c2ccccc2S1(=O)=O)NC1CCCCC1` it is “inactive”. In the case of `COc1cccc(CNC(=O)CCC(=O)N2CC3CCCN3c3ccccc32)c1` (stereo not drawn) it was 14.6 µM (active); in that of `Cc1ccc(O)c(NC(=O)c2cc(-c3ccco3)on2)c1`, “inactive”; in that of `Cc1ccc(NC(=O)Cc2nc(COC(=O)C(C)NS(=O)(=O)c3ccc(C)cc3)cs2)cc1` (stereo not drawn), “inactive”. For `Cc1ccc(S(=O)(=O)N2CCCC2C(=O)NCc2ccco2)cc1` (stereo not drawn), the Potency entry is “inactive”.

`CCOc1ccc(CCNC(=O)COC(=O)c2ccc(F)c(S(=O)(=O)N3CCOCC3)c2)cc1OCC`: the Potency result was “inactive”. The entry for `O=C(CCN1CCCO1)N1CCCC(N2CCN(c3cccc(C(F)(F)F)c3)CC2)C1` (stereo not drawn) is “inactive”. In the case of `CCOC(=O)c1cc(-c2ccc(OC)c(S(=O)(=O)Nc3ccc(OC)cc3OC)c2)on1` it was “inactive”.

`CCn1cc(C(=O)N2CC(C)CC(C)C2)c(=O)c2cc(S(=O)(=O)N3CCCC3)ccc21` (stereo not drawn): the Potency entry is “inactive”. Turning to `COc1cc(NS(=O)(=O)c2ccc(N=Cc3c(C)[nH]n(-c4ccccc4)c3=O)cc2)nc(OC)n1`, the Potency result is “inactive”.

For the compound `Cc1ccc(SCCC(=O)NC(C(C)C)C(C)C)cc1`, the Potency entry is “inactive”. On to `COc1ccccc1C1C2=C(COC2=O)Nc2cc3c(cc21)OCO3` (stereo not drawn), for which the Potency result is “inactive”. In the case of `C/C(=N\NC(=O)Cc1ccc(Cl)cc1)c1ccccn1` it was 1.46 µM (active). The figure for `Cc1ccc(-n2c3nc(=O)[nH]c(=O)c-3cc3c(Cl)cccc32)cc1` is 1.46 µM (active); for `Cc1cccc(C)c1NC(=O)CCS(=O)(=O)c1cccc2nsnc12` it is “inactive”; for `COc1cc2c(cc1OC)CN(C(C)C(=O)Nc1cccc(S(=O)(=O)N3CCOCC3)c1)CC2` (stereo not drawn) it is “inactive”. In the case of `COC(=O)COc1cccc2c(=O)n(CC(=O)NCc3ccccc3)ccc12` it was 1.84 µM (active); in that of `Cc1ccc(C)c(N2CCN(C(=O)Cn3ncn4cccc4c3=O)CC2)c1`, “inactive”.

For the compound `CCCc1cc(=O)oc2c(C)c(OCC(=O)NCc3ccccn3)ccc12`, the Potency result is “inactive”. In the case of `COc1ccc(Br)cc1/C=N/Nc1ccc(Cl)c(C(=O)O)c1` it was “inactive”; in that of `N#Cc1cccc(-c2nc3cnc(N4CCNCC4)nc3n(C3CC3)c2=O)c1`, 5.17 µM (active); in that of `O=C(c1ccc2c(c1)OCO2)N1CCOCC1`, “inactive”. The entry for `COc1ccc(-n2nnnc2-c2nc3ccccc3s2)cc1` is “inactive”; for `COc1ccc(-c2onc(C)c2C)cc1S(=O)(=O)NCCc1ccccc1` it is 20.6 µM (active). In the case of `COC(=O)Cn1cc(/C=C/[N+](=O)[O-])c2ccccc21` it was 10.3 µM (active); in that of `COc1ccc(CCNC(=O)c2ccc(CS(=O)(=O)c3ccc(Br)cc3)o2)cc1OC`, 20.6 µM (active).
